Growth data for three molecules are collected here from PubChem BioAssay (NCI).

What all share (assay): NCI-60 one-dose screen, 48 h (100 = growth as untreated, 0 = no growth, -100 = all killed)
The subject of one test is NCI-H522 lung. The conditions noted are these: 10 µM unless noted.
A further test concerns COLO 205 colon. The conditions noted are these: 10 µM.
In the next test the test system is MALME-3M melanoma. The settings on record: 10 µM unless noted.
A further test deals with HCT-15 colon. The settings on record: 10 µM.
Another test relates to SNB-19 CNS. The settings on record: 10 µM unless noted.
In a further test the test system is LOX IMVI melanoma. The settings on record: 10 µM unless noted.
The test system of a further test is EKVX NSCLC. The conditions noted are these: 10 µM unless noted.
For a further test, the system named is SN12C renal. The conditions noted are these: 10 µM unless noted.
The next test deals with TK-10 renal. The settings on record: 10 µM unless noted.
In the next test the test system is CCRF-CEM leukemia. The settings on record: 10 µM unless noted.
Another test concerns MOLT-4 leukemia. The conditions noted are these: 10 µM.
In a further test the test system is SR leukemia. The conditions noted are these: 10 µM.
A further test concerns RPMI-8226 leukemia. The conditions noted are these: 10 µM unless noted.
For another test, the system named is OVCAR-8 ovarian. The settings on record: 10 µM unless noted.
The subject of the next test is IGROV1 ovarian. The settings on record: 10 µM.
In a further test the test system is MDA-MB-435 melanoma. The settings on record: 10 µM unless noted.
The next test relates to SK-MEL-5 melanoma. The settings on record: 10 µM unless noted.
The test system of another test is HCC-2998 colon. The conditions noted are these: 10 µM unless noted.

Molecules are shown by their SMILES. This is part of a sample that, as a whole, favours compounds with a hit. Of some 83,000 tested, about 20% had one in any assay.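 Note: values are percent growth. 100 is the growth of untreated cells, values between 100 and 0 indicate rising inhibition; between -100 and 0 indicates cell death.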 Calls of active or inactive are those of the source. The calls were made as follows: active = growth percent below 10; inactive = the rest.

Regarding `CCCCCN(CCCCC)CC(O)c1ccc(C)c(Cl)c1` (stereo not given), the growth was 83.5% (inactive) in the test with NCI-H522 lung; 91.3% (inactive) in the test with COLO 205 colon; 105% (inactive) in the test with MALME-3M melanoma; 99.9% (inactive) with HCT-15 colon; 98% (inactive) with SNB-19 CNS; 96.3% (inactive) with LOX IMVI melanoma. Further, the growth with EKVX NSCLC was 95.2% (inactive); with SN12C renal, 101% (inactive); in the test with TK-10 renal, 98.5% (inactive); with CCRF-CEM leukemia, 99% (inactive); with MOLT-4 leukemia, 110% (inactive); with SR leukemia it was 92.4% (inactive). In addition, the growth in the test on RPMI-8226 leukemia is 91.8% (inactive); in the test with OVCAR-8 ovarian, 102% (inactive); with IGROV1 ovarian, 92.2% (inactive); with MDA-MB-435 melanoma, 104% (inactive).
For the molecule `CNc1ccc(C(=O)CC(O)CCC(C)C2OC(=O)CC(O)CC(=O)CC(O)CC(O)CC(O)CC(O)CC3(O)CC(O)C(C(=O)OC)C(CC(O[C@@H]4O[C@H](C)[C@@H](O)[C@H](N)[C@@H]4O)/C=C/C=C/C=C/C=C/C=C/C=C/C=C/C2C)O3)cc1` (stereo not given in full), the growth is -13.2% (active) with NCI-H522 lung; 2.91% (active) in the test with COLO 205 colon; -78.6% (active) in the test with MALME-3M melanoma; 41.8% (inactive) with SNB-19 CNS; 2.72% (active) with SK-MEL-5 melanoma; -8.67% (active) in the test with LOX IMVI melanoma. In addition, the growth is -9.97% (active) with EKVX NSCLC; -81.3% (active) with SN12C renal; -47.6% (active) in the test with TK-10 renal; 14.9% (inactive) in the test with CCRF-CEM leukemia; -13.8% (active) in the test with MOLT-4 leukemia; -22.3% (active) in the test with OVCAR-8 ovarian. Further, the growth in the test on IGROV1 ovarian is 3.21% (active); in the test on MDA-MB-435 melanoma, -1.58% (active); in the test with HCC-2998 colon it was -43.9% (active).
Turning to `O=C(Nc1ccc(S(=O)(=O)F)cc1)Oc1ccccc1`, the growth is 110% (inactive) in the test with COLO 205 colon; 101% (inactive) in the test on MALME-3M melanoma; 104% (inactive) in the test with HCT-15 colon; 97.6% (inactive) in the test with SNB-19 CNS; 95.1% (inactive) in the test on LOX IMVI melanoma; 104% (inactive) in the test on SN12C renal. Further, the growth in the test with TK-10 renal is 96.5% (inactive); in the test on CCRF-CEM leukemia, 88.1% (inactive); in the test on MOLT-4 leukemia, 109% (inactive); in the test with SR leukemia, 99.9% (inactive); with RPMI-8226 leukemia, 92.3% (inactive); with OVCAR-8 ovarian, 101% (inactive). In addition, the growth in the test on MDA-MB-435 melanoma was 99.9% (inactive); in the test on HCC-2998 colon, 110% (inactive).
